# Assay outcomes deposited in PubChem by National Center for Advancing Translational Sciences (NCATS).
# Marburg entry inh = qHTS for inhibitors of binding or entry into cells for Marburg Virus; Potency, µM (titrated, usually from 37.8 µM), usual class: inhibitors; Marburg virus pseudotyped entry inhibition, cell reporter; AID 540276, 2011; 1.8% of 300,000 active; calls by dose curve; tested in HEK293 cells
# HCMV antiviral = qHTS Assay for inhibitors of the human cytomegalovirus (HCMV); HFF cells, HCMV-luciferase reporter, 72 h; stronger effect = lower value; activity change, negative = inhibition, % at 57.5 µM; 4.5% of 410,000 active; AID 1259415, 2018; in the data active means activity change below about -60%; inconclusive means no clear call, values can overlap the other calls; inactive means above about -39%
#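 After 16 h attachment at 37C, HFF cells received test compound and HCMV-luciferase (1 PFU/cell); reporter luminescence read 72 h later, data normalized against buffer-only and known inhibitor Salinomycin.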
# VACV Venus inh = qHTS for Stage-Specific Inhibitors of Vaccinia Orthopoxvirus: Venus Reporter Primary qHTS; Vaccinia virus Venus reporter expression, fluorescence; Potency, µM (top dose mostly 36.5 µM), hits mostly inhibitors; 0.46% of 330,000 active; calls by dose curve; tested in A549 cells; further: nearly all actives have a fitted effect of over 30% in size
# Lassa entry inh = qHTS for Inhibitors of binding or entry into cells for Lassa Virus; Lassa virus pseudotype entry inhibition, cell reporter; Potency, µM (doses to about 37.9 µM), usual class: inhibitors; 1.2% of 300,000 active; calls by dose curve; tested in HEK293 cells; further: nearly all actives have a fitted effect of over 50% in size
# VACV mCherry inh = qHTS for Stage-Specific Inhibitors of Vaccinia Orthopoxvirus: mCherry Reporter Primary qHTS. 0.63% of 310,000 active. Potency, µM (highest dose often 36.5 µM), actives largely listed as inhibitors. Vaccinia virus mCherry reporter infection, fluorescence; calls by dose curve; tested in A549 cells; further: nearly all actives have a fitted effect of over 35% in size
# HCV inhibitor = qHTS Assay for Inhibitors of Hepatitis C Virus (HCV). 3.4% of 340,000 active. Huh7.5.1 HCVcc-Cre infection, luciferase reporter, 44 h. Potency, µM (titrated, usually from 41.8 µM), most hits filed as inhibitors; active means well fitted inhibition curve with a large enough effect; inconclusive means small, poorly fitted or top-dose-only effect, or another doubt; inactive means no such curve, though single readings can be large or run the other way
#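 Seed cells (1,000/well) for 4 h; treat with compound and infect with HCVcc-Cre, moi about 0.5. Incubate 44 h, then detect luciferase activity.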
# A number is an active result; - = inactive; ? = inconclusive; . = not tested or not shown; [ ] = remark or other dose. An excerpt weighted towards active compounds, which were near 7.8% of everything screened.
SMILES,Marburg entry inh,HCMV antiviral,VACV Venus inh,Lassa entry inh,VACV mCherry inh,HCV inhibitor
Cc1nc2ccc(NC(=O)c3ccc(S(=O)(=O)N4CCOCC4)cc3)cc2s1,-,-,?,-,.,?
CCNC(=O)c1ccc2c(c1)S(=O)(=O)c1ccccc1C2=O,-,-,-,-,-,-
COc1ccc(Nc2nc3ccccc3c3nnc(C)n23)cc1Cl,-,-,-,-,-,.
Cc1ccc(-c2cc(N)n(Cc3ccc(Cl)cc3)n2)cc1,?,-,?,-,.,10µM
O=C1Nc2ccccc2C12OCC1(CO2)COC2(OC1)C(=O)Nc1ccccc12 (stereo not drawn),-,-,-,?,-,-
NC(=S)NN=C(Cc1ccccc1)Cc1ccccc1,?,-70,?,?,?,?
CCC(=O)Nc1cccc(C(=O)OC)c1,-,-,-,-,-,-
O=C1C=CC2(C=C1)O[C@H](Cc1ccccc1)[C@@H](Cc1ccccc1)O2,2.8µM,-99,22µM,7.1µM,10µM,2.5µM
CCc1ccc2oc(-c3cc(N=Cc4cccc(OC)c4O)ccc3O)nc2c1,?,.,-,6.5µM,-,-
NC(=O)CC(NC(=O)c1ccccc1)c1ccc(N2CCN(c3ccccc3)CC2)c([N+](=O)[O-])c1 (stereo not drawn),.,-66,?,.,?,?
O=C(Nc1ccccc1)c1nc(S(=O)(=O)Cc2ccccc2F)ncc1Cl,.,.,-,.,-,.
COc1ccc(Nc2nc(-c3c(C)nc4ncccn34)cs2)cc1,.,-98,?,.,?,11µM
COc1ccc(CNC(=O)c2cc3c(=O)[nH]c4ccccc4c3n2C)cc1,.,?,.,.,.,-
CNC(=O)c1ccc(CN(C)C(=O)/C=C/c2ccc(S(=O)(=O)N3CCCCCC3)cc2)cc1,.,-84,-,.,-,.
CC(=O)NCCNc1nc2c(-c3ccc(C)cc3)nnn2c2ccccc12,-,-,-,-,-,.
CCCOc1ccc(Br)cc1/C=N/O,?,-,?,-,.,10µM
Cc1noc(C)c1NC(=O)N(C)C[C@@H]1Oc2ccc(NS(=O)(=O)c3c(C)noc3C)cc2C(=O)N([C@H](C)CO)C[C@H]1C,.,-,-,.,-,3.2µM
NC(=O)CC(NC(=O)c1ccccc1)c1ccc(N2CCCCCC2)c([N+](=O)[O-])c1 (stereo not drawn),.,-,-,.,-,?
CCCCCN1CSC(=S)N(Cc2ccccc2)C1,-,?,-,-,-,-
CC(C)C[C@H]1CNC(=S)N1CC1CCCN1C[C@H](CC(C)C)N1C[C@H](Cc2ccc(O)cc2)N(CC2CCCCC2)C1=S (stereo partly drawn),.,-98.4,?,.,?,10µM
O=C(NC1=NCCS1)C1COc2ccccc2O1 (stereo not drawn),1µM,?,-,?,-,-
Cc1ccc(S(=O)(=O)N(CC(=O)N2CCC(C)CC2)c2ccccc2)cc1,-,-,-,-,-,-
CCC(=O)N1CCCC(C)(C(=O)Nc2nccc3ccccc23)C1 (stereo not drawn),.,-,-,.,-,.
Cc1csc(=O)n1CCC(=O)OCC(=O)NNC(=O)c1ccc(Cl)cc1,-,-,-,-,-,-
CCCCC(=O)Nc1ccc2nc(SCC(=O)N3CCc4ccccc43)sc2c1,?,-,-,-,-,.
SMILES,Marburg entry inh,HCMV antiviral,VACV Venus inh,Lassa entry inh,VACV mCherry inh,HCV inhibitor
CCN(CC)c1ccc(S(=O)(=O)N(CC)CC)cc1NC(=O)C1CCCC1,?,-,-,7.9µM,-,?
CCOC(=O)c1[nH]c(C)c(CCC(=O)NCc2cccc(C)c2)c1C,.,-,-,-,-,.
Cc1cc(CN2CCCC(C(=O)Nc3cccc(-n4cccn4)c3)C2)cc(C)c1O (stereo not drawn),.,-,-[7.34 µM],.,-[7.34 µM],13µM
O=C(Nc1ccc(Oc2ccc3nc(NC(=O)c4ccccc4)[nH]c3c2)cc1)Nc1cc(C(F)(F)F)ccc1F,.,.,.,6.3µM,.,.
Cc1sc2nc(CN3CCCC3)nc(NCc3ccncc3)c2c1C,?,-,-,-,-,-
Cc1ccc(S(=O)(=O)c2cnc(-c3ccccc3)[nH]c2=O)cc1,.,.,-,.,-,.
O=C(CSc1ccc2nnc(CCNS(=O)(=O)c3ccccc3)n2n1)Nc1ccccc1C(F)(F)F,.,-,-,-,-,.
CCOc1ccccc1NC(=O)C(NS(=O)(=O)c1cccc2nsnc12)c1ccccc1 (stereo not drawn),.,-,-,-,-,.
N#CC1=C(N)Oc2cc(N)ccc2C1c1cccc(Br)c1 (stereo not drawn),.,-75,.,.,.,-
COC(=O)c1c(-c2cccs2)csc1NC(=O)COc1ccccc1,?,-,-,-,-,.
COc1ccccc1Nc1nc(N)nc(CCl)n1,-,?,-[7.34 µM],?,-[7.34 µM],4.5µM
CN(C)S(=O)(=O)c1ccc(Cl)c(NC(=O)CN2CCc3ccccc3C2)c1,?,-64,-,?,-,?
